“And” between values parts separate entries of the source, which are not always exact repeats. Identical values can stand only once. Unmarked numbers belong to inactive results. Inconclusive results are not listed. The source made the active and inactive calls. Unless noted, the call rests on the fitted dose curve; in most records, active means well fitted activation curve with a large enough effect; inconclusive means small, poorly fitted or top-dose-only effect; inactive means flat fitted curve, though single readings scatter.
Further: % of control where 0% means no effect.

The nature of the first assay: Confirmation and Secondary Assay for Modulators of Hemoglobin Beta Chain Splicing at IVS2 654 locus (AID 910).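 Further: HeLa cells stably carrying EGFP split by mutant beta-globin IVS2-654 intron.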 Conditions: HeLa EGFP-654 splicing reporter, GFP fluorescence, 48 h; series mostly up to 46.1 µM. An outline of the steps: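 HeLa cells stably expressing EGFP interrupted by β-globin IVS2-654 intron, seeded overnight in Opti-MEM/2% FCS, then treated 2 days at 37 °C. Restored splicing read as total peak GFP intensity per well by laser scanning cytometry (488 nm excitation, 500–520 nm emission); 500 nM antisense PNA as control.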
`CCCCCC(=O)O[C@@]1(C(C)=O)CCC2C3CCC4=CC(=O)CC[C@@]4(C)C3CC[C@]21C` (some centres not stated): the molecule was called inactive.

Take `CC1(C)CC[C@]2(C(=O)O)C(O)C[C@@]3(C)C(=CCC4[C@@]5(C)CCC(O)C(C)(C)C5CC[C@@]43C)C2C1` (some centres not stated): the result was inactive.

For the molecule `COc1ccc(-c2coc3c(OC)c(OC)cc(O)c3c2=O)cc1`, the molecule was classed as inactive.

With `CCC1CN2CCc3cc(OC)c(OC)cc3C2CC1CC1NCCc2cc(OC)c(OC)cc21` (configuration not stated), the outcome was inactive.

The nature of the next assay: qHTS Assay for Identification of Small Molecule Agonists for Hypoxia Response Element Signaling Pathway (AID 914; active means well fitted activation curve with a large enough effect in the signal ratio, with a control signal flat, not every such curve was filed as active; the % refers to the signal ratio). Conditions: ME-180 (cervical carcinoma) HRE-bla reporter, beta-lactamase ratio, CoCl2, 17 h; stronger effect = higher value. An outline of the steps: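 qHTS titration; ME-180 HRE-bla cells; EC50 CoCl2 co-treatment, 17 h at 37 degrees Celsius; CCF4 dye, ex 405nm, em 460nm and 530nm; %Activity from ratio; AC50.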
In general terms: Quantitative high-throughput screening tests each substance at several concentrations.
As to `CCc1cc2c(nc1CC)CCN(CC/C(C)=N/OC[C@@H](O)[C@@H]1O[C@@H]3OC(C)(C)O[C@@H]3[C@H]1O)C2`, the activation is -8.78%.

On to `CO[C@H]1COC(=O)C/C=C\[C@H](C)COC(=O)[C@@H](OCc2ccccc2)/C=C\[C@@H]1C`, for which the activation was -11.2%.

Consider `CC(C)=CCC/C(C)=C/CO/N=C1/[C@H]2O[C@@H]2[C@@H](O)[C@H]2[C@H]1CCn1c(=O)n(Cc3cc4c(cc3Cl)OCO4)c(=O)n12`, for which the activation is 3.23%.

Consider `CCN1C(=O)[C@H]2[C@H]3[C@H](O)[C@H](O)C/C(=N/O[C@@H](C)c4cn([C@H](CO)Cc5ccccc5)nn4)[C@@H]3CC[C@@H]2C1=O`, for which the activation was 1.7%.

For the molecule `COc1ccc(COC(=O)N/N=C2/C[C@@H](O)[C@@H](O)[C@@H]3[C@@H]4C(=O)N(c5cccc(Oc6ccccc6)c5)C(=O)[C@H]4CC[C@@H]23)cc1`, the activation is -7.26%.

`C#CCCCO/N=C1/C[C@@H](O)[C@@H](O)[C@@H]2[C@@H]3C(=O)N(C4CCCCC4)C(=O)[C@H]3CC[C@H]12`: the activation was 7.1%.

As for `CCCNC(=O)OC[C@@H]1O[C@H](CCON=C(C)C)C=C[C@@H]1Oc1ccc(OC)cc1`, the activation was -3.17%.

As for `C/C(CCN1CCc2nc(-c3ccccc3)c(-c3ccccc3)cc2C1)=N\O[C@@H](C)c1cc(-c2c(C)cc(C)cc2C)no1`, the activation is 20.9%.

In the case of `C/C(CCC(=O)OC[C@@H]1O[C@H](C#Cc2ccccc2)C=C[C@@H]1Oc1ccc(C)cc1)=N/OC[C@@H](C)[C@H](OCc1ccccc1)C(C)C`, the activation was 14.9%.

`C/C(CCN1CCCCc2nc(C)c(C)cc21)=N\OC[C@@H](C)[C@H](OCc1ccccc1)C(C)C`: the activation was 5.09%.

Consider `C/C(CCN1CCc2nc(-c3ccccc3)c(-c3ccccc3)cc2C1)=N\O[C@@H](C)CN1CCCc2nc(C)c(C)cc21`, for which the activation was 24.9%.

As for `CO[C@H]1COC(=O)C/C=C\[C@@H](C)COC(=O)[C@@H](OCc2ccccc2)/C=C\[C@@H]1C`, the activation is -3.25%.

As for `C=CC[C@@H]1C=C[C@@H](O/N=C\C[C@@H]2C=C[C@H](OC(C)=O)[C@H](COC(C)=O)O2)[C@@H](CO)O1`, the activation was 4.01%.

Consider `COc1ccc(-c2ccc3c(n2)CCCN3C[C@H](O)CN2CCCc3nc(-c4ccc(Br)cc4)ccc32)cc1`, for which the activation is 17.4% and 18.3%.

Another assay is described as follows: Confirmation and Secondary Assay for Modulators of Hemoglobin Beta Chain Splicing at IVS2 705 locus (AID 930).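 Further: HeLa cells stably expressing the EGFP-705 splicing reporter; GFP fluorescence per well restored by corrected splicing of the IVS2-705 intron in EGFP.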 The settings on record: HeLa EGFP-705 splicing reporter, GFP fluorescence, 48 h; series mostly up to 46.1 µM. An outline of the steps:
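Secondary splice-site specificity test uses HeLa expressing CMV-driven EGFP interrupted by IVS2-705; cells were treated 2 days at 37C with 500 nM antisense PNA as positive control.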
Turning to `CCCCCC(=O)O[C@@]1(C(C)=O)CCC2C3CCC4=CC(=O)CC[C@@]4(C)C3CC[C@]21C` (some centres not stated), the molecule was called inactive.

In the case of `CC1(C)CC[C@]2(C(=O)O)C(O)C[C@@]3(C)C(=CCC4[C@@]5(C)CCC(O)C(C)(C)C5CC[C@@]43C)C2C1` (some centres not stated), the molecule was classed as inactive.

In the case of `COc1ccc(-c2coc3c(OC)c(OC)cc(O)c3c2=O)cc1`, the call was inactive.

Take `CCC1CN2CCc3cc(OC)c(OC)cc3C2CC1CC1NCCc2cc(OC)c(OC)cc21` (configuration not stated): the call was inactive.

The record behind these values is PubChem BioAssay (NCATS).
